Results on 9 compounds are retold here after PubChem BioAssay (EPA / NIEHS).

Inconclusive results are not listed. Activity calls are given as the source filed them. The calls were made as follows, unless noted: active = hit-call score of the fitted dose curve at least 0.9, where 1 is the maximum; inactive = score below 0.9.

Assay [1] has as its system DIO1 (gene 1733). Kind of assay: CCTE_GLTED_hDIO1: CCTE's human Deiodinase 1 (DIO1) Inhibition Assay, Great Lakes Toxicology and Ecology Division (GLTED) Lab (AID 2283987; active = hit-call score of the fitted dose curve at least 0.9, where 1 is the maximum;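 also: isolated human DIO1 enzyme in a cell-free setup rather than cells; enzyme activity read as free iodide liberated from substrate via Sandell-Kolthoff colorimetry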). In short, it runs like this:
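Steps: human DIO1 enzyme plus test chemical, 3 h incubation; free iodide then quantified in a second Sandell-Kolthoff step by absorbance. DMSO served as negative control and baseline.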

Assay [2] is described as follows: CCTE_Harrill_HTTr_Viability_DMEM_6hr: (Pilot) CCTE's 6-hour Cell Viability Assessment for the High-Throughput Transcriptomics (HTTr) Platform, in MCF-7 cells cultured in DMEM + 10% fetal bovine serum, Harrill Lab (AID 2283973). In outline:
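Propidium iodide uptake imaged by high-content analysis after six hours of chemical treatment in an eight-concentration series. Cells: MCF-7 grown in DMEM with 10% fetal bovine serum; DMSO as baseline.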

The nature of assay [3]: CCTE_Harrill_HTTr_Viability_DMEM_12hr: (Pilot) CCTE's 12-hour Cell Viability Assessment for the High-Throughput Transcriptomics (HTTr) Platform, in MCF-7 cells cultured in DMEM + 10% fetal bovine serum, Harrill Lab (AID 2283974). In short, it runs like this:
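Propidium iodide dye exclusion imaged by high-content microscopy after 12 h chemical exposure (eight concentrations) of MCF-7 cells grown in DMEM plus 10% FBS; values fitted in both directions relative to DMSO.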

The nature of assay [4]: CCTE_Harrill_HTTr_Viability_DMEM_24hr: (Pilot) CCTE's 24-hour Cell Viability Assessment for the High-Throughput Transcriptomics (HTTr) Platform, in MCF-7 cells cultured in DMEM + 10% fetal bovine serum, Harrill Lab (AID 2283975). In short, it runs like this:
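Pilot study: propidium iodide dye exclusion, imaged by high content microscopy, after 24 h compound exposure (eight concentrations) in MCF-7 cultured in DMEM + 10% fetal bovine serum; DMSO served as negative control and baseline.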

Assay [5] is described as follows: CCTE_Harrill_HTTr_Viability_PRF_DMEM_6hr: (Pilot) CCTE's 6-hour Cell Viability Assessment for the High-Throughput Transcriptomics (HTTr) Platform, in MCF-7 cells cultured phenol red-free DMEM + 10% charcoal-stripped fetal bovine serum, Harrill Lab (AID 2283976). In outline: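 Membrane integrity by high-content imaging of propidium iodide uptake, six hours after dosing with eight concentrations. Cells: MCF-7 grown in phenol red-free DMEM plus 10% charcoal-stripped serum; DMSO serves as baseline for bidirectional fits.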

A short description of assay [6]: CCTE_Harrill_HTTr_Viability_PRF_DMEM_12hr: (Pilot) CCTE's 12-hour Cell Viability Assessment for the High-Throughput Transcriptomics (HTTr) Platform, in MCF-7 cells cultured in phenol red-free DMEM + 10% charcoal-stripped fetal bovine serum, Harrill Lab (AID 2283977). In outline:
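Membrane integrity was scored via propidium iodide dye exclusion imaging, fitted in both directions relative to DMSO. Compounds ran as eight-point dilutions for 12 hours on MCF-7 grown in phenol red-free DMEM plus 10% charcoal-stripped serum.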

Assay [7] can be described thus: CCTE_Harrill_HTTr_Viability_PRF_DMEM_24hr: (Pilot) CCTE's 24-hour Cell Viability Assessment for the High-Throughput Transcriptomics (HTTr) Platform, in MCF-7 cells cultured in phenol red-free DMEM + 10% charcoal-stripped fetal bovine serum, Harrill Lab (AID 2283980). In short, it runs like this:
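Propidium iodide exclusion imaged at 24 h after dosing scores viability; cells were MCF-7 grown in phenol red-free DMEM plus 10% charcoal-stripped serum, tested in eight concentrations, fitted in both directions against DMSO.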

Assay [8] can be described thus: CCTE_Harrill_HTTr_Apoptosis_DMEM_6hr: (Pilot) CCTE's 6-hour Apoptosis Assessment for the High-Throughput Transcriptomics (HTTr) Platform, in MCF-7 cells cultured in DMEM + 10% fetal bovine serum, Harrill Lab (AID 2283981). In short, it runs like this: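 MCF-7 cells grown in DMEM + 10% FBS were exposed for 6 hours to an eight-point dilution series. CellEvent Caspase 3/7 Green signal was imaged; activity fitted bidirectionally against DMSO.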

Assay [9] can be described thus: CCTE_Harrill_HTTr_Apoptosis_DMEM_12hr: (Pilot) CCTE's 12-hour Apoptosis Assessment for the High-Throughput Transcriptomics (HTTr) Platform, in MCF-7 cells cultured in DMEM + 10% fetal bovine serum, Harrill Lab (AID 2283982). In short, it runs like this:
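Caspase-3/7 activity was measured by high-content imaging (CellEvent Caspase 3/7 Green) after a 12-hour exposure of MCF-7 cells grown in DMEM with 10% FBS. Eight-point concentration series, fitted bidirectionally against vehicle.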

Assay [10] is described as follows: CCTE_Harrill_HTTr_Apoptosis_DMEM_24hr: (Pilot) CCTE's 24-hour Apoptosis Assessment for the High-Throughput Transcriptomics (HTTr) Platform, in MCF-7 cells cultured in DMEM + 10% fetal bovine serum, Harrill Lab (AID 2283983). In short, it runs like this: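 Caspase-3/7 activity read by high-content imaging (CellEvent Green reagent) 24 h after dosing. MCF-7 cells grown in DMEM with 10% FBS received an eight-point concentration series; fits were bidirectional versus DMSO.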

Assay [11] can be described thus: CCTE_Harrill_HTTr_Apoptosis_PRF_DMEM_6hr: (Pilot) CCTE's 6-hour Apoptosis Assessment for the High-Throughput Transcriptomics (HTTr) Platform, in MCF-7 cells cultured phenol red-free DMEM + 10% charcoal-stripped fetal bovine serum, Harrill Lab (AID 2283984). In short, it runs like this:
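Caspase-3/7 activity (CellEvent Green) read by high-content imaging 6 h after dosing, eight concentrations. Cells: MCF-7, phenol red-free DMEM with 10% charcoal-stripped serum. Curves fit both directions against DMSO.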

Assay [12] in a line: CCTE_Harrill_HTTr_Apoptosis_PRF_DMEM_24hr: (Pilot) CCTE's 24-hour Apoptosis Assessment for the High-Throughput Transcriptomics (HTTr) Platform, in MCF-7 cells cultured in phenol red-free DMEM + 10% charcoal-stripped fetal bovine serum, Harrill Lab (AID 2283986). In short, it runs like this:
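Eight concentrations tested for 24 h on MCF-7 grown in charcoal-stripped serum, phenol red-free DMEM. High content imaging of CellEvent Caspase 3/7 Green signal gives apoptosis read-out, fitted both ways relative to DMSO.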

In assay [13] the target is Nucleoli Translocation, AR (gene 367) (UniProt P10275). As to the kind of experiment: UPITT_HCI_U2OS_AR_TIF2_Nucleoli_Agonist: University of Pittsburgh U2OS Androgen Receptor-Transcriptional Intermediary Factor 2 (AR-TIF2) Agonism High Content Imaging Assay for Nucleoli Translocation (AID 2283998; active = hit-call score of the fitted dose curve at least 0.9, where 1 is the maximum). In outline: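 RFP-AR / GFP-TIF2 cells; cpds diluted in serum-free medium; single-point screen 20 uM final (0.2% DMSO), actives confirmed in triplicate; conc-response 0.195–50 uM final (0.5% DMSO). Readout: nucleolar red fluorescence, positive direction vs DMSO.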

Assay [14] addresses Ratio of Nucleoli Translocation and Cytoplasm, AR (gene 367) (UniProt P10275). Kind of assay: UPITT_HCI_U2OS_AR_TIF2_Nucleoli_Cytoplasm_Ratio_Antagonist: University of Pittsburgh U2OS Androgen Receptor-Transcriptional Intermediary Factor 2 (AR-TIF2) Antagonism High Content Imaging Assay for Ratio of Nucleoli Translocation and Cytoplasm (AID 2283999; active = hit-call score of the fitted dose curve at least 0.9, where 1 is the maximum;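 also: antagonists lower the DHT-driven ratio of nucleolar to cytoplasmic red signal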). In short, it runs like this: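 High-content imaging of red fluorescence ratio, nucleoli versus cytoplasm, in U2OS expressing AR-RFP and TIF2-GFP, fitted relative to DHT. Compounds tested once at 20 uM final, then 0.195 to 50 uM final in serial dilution.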

Assay [15] has the same target. Kind of assay: UPITT_HCI_U2OS_AR_TIF2_Nucleoli_Cytoplasm_Ratio_Agonist: University of Pittsburgh U2OS Androgen Receptor-Transcriptional Intermediary Factor 2 (AR-TIF2) Agonism High Content Imaging Assay for Ratio of Nucleoli Translocation and Cytoplasm (AID 2284000; active = hit-call score of the fitted dose curve at least 0.9, where 1 is the maximum;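 also: hits raise the red nucleolar to cytoplasm ratio above vehicle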). In short, it runs like this:
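Human osteosarcoma U2OS line, AR-RFP plus TIF2-GFP; compounds 0.195–50 uM final, 0.5% DMSO. Readout: nucleolar/cytoplasmic RFP ratio by HCI, positive direction vs DMSO baseline.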

Assay [16] in a line: CCTE_Simmons_MITO_basal_resp_rate: CCTE's HepG2 Seahorse XF Respirometric Screening Assay at Basal Respiratory State, Simmons Lab (AID 2284001). The settings on record: actives raise or lower the signal. In short, it runs like this: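 Basal-phase OCR of HepG2 cells on a Seahorse XF96, analysed by bidirectional fit relative to DMSO vehicle; chemicals at 7 concentrations, 125 nM–100 uM final; three biological replicates; fenpyroximate and 2,4-dinitrophenol positive controls.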

Assay [17] has as its target Nucleoli Translocation, AR (gene 367) (UniProt P10275). As to the kind of experiment: UPITT_HCI_U2OS_AR_TIF2_Nucleoli_Antagonist: University of Pittsburgh U2OS Androgen Receptor-Transcriptional Intermediary Factor 2 (AR-TIF2) Antagonism High Content Imaging Assay for Nucleoli Translocation (AID 2283997; active = hit-call score of the fitted dose curve at least 0.9, where 1 is the maximum). In short, it runs like this:
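Compounds are added at 20 uM final concentration in 0.2% DMSO to U2OS cells carrying AR-RFP and TIF2-GFP fusions. Nucleolar AR-RFP fluorescence is then quantified by automated imaging. Antagonism is fitted positively against DHT baseline.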

Assay [18] deals with THRB (gene 7068) (UniProt P10828). Kind of assay: TOX21_TRB_COA_Antagonist_Followup_ratio: Tox21 Thyroid Hormone Receptor beta Antagonism through Coactivator Recruitment Follow-Up Assay, Ratio (AID 2283967; active = hit-call score of the fitted dose curve at least 0.9, where 1 is the maximum). In short, it runs like this: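 GST-TRb LBD 5.0 nM + 0.10% BSA, compound added; fluorescein-SRC-2 peptide 200 nM, Tb-anti-GST Ab 2 nM. TR-FRET, ex 340 / em 520:495 ratio. Norm: DMSO 0%, T3 100%.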

Assay [19] is described as follows: TOX21_TR_RXR_BLA_Antagonist_Followup_viability: Viability Assessment in the Tox21 Thyroid Hormone Receptor beta Retinoid X Receptor alpha (RXRa) Antagonism Beta-lactamase (BLA) Follow-Up Assay (AID 2283979; active = hit-call score of the fitted dose curve at least 0.9, where 1 is the maximum). In outline: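 RXRa-bla HEK293T cells (2,500/well, phenol red-free DMEM, 2% charcoal-stripped FBS) were attached 5 h, then exposed to compounds at 11 concentrations in triplicate for 16 h at 37C. Viability measured by CellTiter-Glo ATP luminescence, bidirectional fitting versus DMSO.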

Ratio of Nucleoli Translocation and Cytoplasm, AR (gene 367), sequence (P10275 whole entry, looked up): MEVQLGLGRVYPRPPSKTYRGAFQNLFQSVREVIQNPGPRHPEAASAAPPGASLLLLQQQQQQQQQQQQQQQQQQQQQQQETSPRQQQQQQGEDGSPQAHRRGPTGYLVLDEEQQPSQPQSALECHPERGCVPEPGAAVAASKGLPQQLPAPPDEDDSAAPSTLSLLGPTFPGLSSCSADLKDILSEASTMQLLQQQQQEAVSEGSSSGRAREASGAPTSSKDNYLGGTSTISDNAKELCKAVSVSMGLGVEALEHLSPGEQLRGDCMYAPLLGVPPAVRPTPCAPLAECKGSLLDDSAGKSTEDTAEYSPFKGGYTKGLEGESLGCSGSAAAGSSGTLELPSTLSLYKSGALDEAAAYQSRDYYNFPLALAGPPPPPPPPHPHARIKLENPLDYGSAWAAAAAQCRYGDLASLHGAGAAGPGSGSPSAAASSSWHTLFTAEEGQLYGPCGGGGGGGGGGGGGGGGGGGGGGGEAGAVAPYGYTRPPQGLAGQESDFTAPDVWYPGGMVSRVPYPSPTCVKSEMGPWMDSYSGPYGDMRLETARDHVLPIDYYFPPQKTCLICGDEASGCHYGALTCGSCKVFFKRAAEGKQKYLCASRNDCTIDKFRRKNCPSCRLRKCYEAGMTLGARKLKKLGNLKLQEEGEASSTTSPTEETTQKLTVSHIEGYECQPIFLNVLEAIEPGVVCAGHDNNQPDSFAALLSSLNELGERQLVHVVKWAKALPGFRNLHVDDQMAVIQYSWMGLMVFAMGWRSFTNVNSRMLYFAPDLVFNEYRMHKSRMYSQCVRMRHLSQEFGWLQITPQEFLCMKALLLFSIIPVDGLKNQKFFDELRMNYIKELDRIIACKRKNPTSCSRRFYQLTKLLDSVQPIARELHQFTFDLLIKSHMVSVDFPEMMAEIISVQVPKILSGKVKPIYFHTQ
Nucleoli Translocation, AR (gene 367), sequence (P10275 whole entry, looked up, the tested form may be a part): as the sequence (P10275 whole entry, looked up) above
THRB (gene 7068), sequence (P10828 whole entry, looked up, the tested form may be a part): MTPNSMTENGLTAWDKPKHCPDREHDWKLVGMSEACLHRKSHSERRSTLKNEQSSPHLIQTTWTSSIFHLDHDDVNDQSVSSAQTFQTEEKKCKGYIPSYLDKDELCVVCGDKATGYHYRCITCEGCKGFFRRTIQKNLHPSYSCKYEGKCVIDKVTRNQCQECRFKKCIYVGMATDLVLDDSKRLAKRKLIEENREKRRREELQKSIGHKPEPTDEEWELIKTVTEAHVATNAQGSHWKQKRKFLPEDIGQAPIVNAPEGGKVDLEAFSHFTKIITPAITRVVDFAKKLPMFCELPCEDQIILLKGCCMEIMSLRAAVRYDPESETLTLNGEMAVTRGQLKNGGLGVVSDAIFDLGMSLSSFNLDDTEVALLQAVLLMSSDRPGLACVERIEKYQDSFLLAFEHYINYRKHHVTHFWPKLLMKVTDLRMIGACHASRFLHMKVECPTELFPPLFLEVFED

As for `S=c1[nH]c2ccccc2s1`, the AC50 in [1] was 23.4 µM (active).

In the case of `Cc1c(C)c2c(c(C)c1O)CCC(C)(COc1ccc(CC3SC(=O)NC3=O)cc1)O2` (stereo not given), the outcome in [2], in assay [3], in assay [4], in assay [5], in [6] and in assay [7] was inactive. Further, the result in assay [8], in assay [9], in assay [10], in [11], in assay [12] and in assay [13] was inactive. The outcome in [14] and in [15] was inactive. The AC50 in assay [1] was 85.9 µM (active); in [16], 3.22 µM (active).

Regarding `NCCOCCOCCN`, the compound was called inactive in assay [17], in assay [13], in [14] and in [15].

`CCC(C)N(C)C(=O)c1cc2ccccc2c(-c2ccccc2Cl)n1` (stereo not given): the outcome in [17], in [13], in assay [14] and in assay [15] was inactive.

Consider `Nc1nc(Cl)nc2c1ncn2[C@H]1C[C@H](O)[C@@H](CO)O1`, for which the outcome in assay [18], in [2], in assay [3], in assay [4], in assay [5] and in assay [6] was inactive. Moreover, the compound was classed as inactive in assay [19], in [7], in assay [8], in assay [9], in assay [10] and in assay [11]. Besides, the outcome in [12] was inactive.

On to `CCCCCCCCCC[N+](C)(C)[O-]`, for which the compound was classed as inactive in assay [17], in assay [13], in [14] and in [15].

`Cc1cc(Cc2ccc(N)c(C)c2)ccc1N`: in [16], the result was inactive.

With `CC(=O)O[C@]1(C(C)=O)CC[C@H]2[C@@H]3C=C(Cl)C4=CC(=O)[C@@H]5C[C@@H]5[C@]4(C)[C@H]3CC[C@@]21C`, the result in assay [2], in [3], in [4], in assay [5], in assay [6] and in [7] was inactive. Also, the outcome in assay [8], in [9], in assay [10], in assay [11] and in [12] was inactive. In addition, the AC50 in assay [16] was 29 µM (active).

Regarding `CC(C)OC(=O)C(C)(C)Oc1ccc(C(=O)c2ccc(Cl)cc2)cc1`, the outcome in assay [2], in assay [3], in assay [4], in assay [5], in assay [6] and in [7] was inactive. Moreover, the result in assay [8], in [9], in assay [10], in [11], in assay [12] and in assay [17] was inactive. Moreover, the result in assay [13] and in assay [14] was inactive. In addition, the AC50 in assay [16] is 30.5 µM (active).
